Test results taken from PubChem BioAssay AID1159580 (chemical genetic matrix, 2015).
Out of some 5,500 compounds screened, about 2,000 (36%) were called active. About 18% were inconclusive and are not listed. No stated cut-off is given here; in the data, active means normalized growth mostly below about 0.91 (no sharp cut-off); inconclusive means no clear call, values can overlap the other calls; inactive means mostly above about 0.92. Some of the results follow.

Assay: chemical genetic growth profiling, strain panel (AID 1159580);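 further: tested at 20 µM; growth read once vehicle control cultures reached saturation at 30 °C; 1 = growth at the plate median or of vehicle wells; lower values mean less growth of the strain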
Conditions: growth OD

Measured: normalized growth

O=C(OCc1ccccc1)c1ccccc1
active: S. cerevisiae deletion strains, locus YKR001C, strain vps1, active compounds read low 0.789 | S. cerevisiae deletion strains, locus YLR113W, strain HOG1, active compounds read low 0.783 | S. cerevisiae deletion strains, locus YLR262C, strain YPT6 (second series), active compounds read low 0.739 | S. cerevisiae deletion strains, locus YLR320W, strain mms22, active compounds read low 0.835 | S. cerevisiae deletion strains, locus YNL071W, strain lat1, active compounds read low 0.889 | S. cerevisiae deletion strains, locus YNL307C, strain MCK1, active compounds read low 0.798 | S. cerevisiae deletion strains, locus YOR106W, strain vam3, active compounds read low 0.859 | S. cerevisiae deletion strains, locus YOR184W, strain ser1, active compounds read low 0.655 | S. cerevisiae deletion strains, locus YOR231W, strain MKK1, active compounds read low 0.86
inactive: S. cerevisiae deletion strains, locus YKL009W, strain mrt4, active compounds read low 0.934 | S. cerevisiae deletion strains, locus YKL068W, active compounds read low 0.961 | S. cerevisiae deletion strains, locus YKL085W, strain MDH1 (second series), active compounds read low 0.957 | S. cerevisiae deletion strains, locus YKL085W, strain MDH1, active compounds read low 0.957 | S. cerevisiae deletion strains, locus YKL160W, strain elf1, active compounds read low 0.951 | S. cerevisiae deletion strains, locus YKL190W, strain CNB1, active compounds read low 1 | S. cerevisiae deletion strains, locus YKR026C, strain gcn3, active compounds read low 0.954 | S. cerevisiae deletion strains, locus YKR091W, strain srl3, active compounds read low 0.952 | S. cerevisiae deletion strains, locus YLL001W, strain dnm1, active compounds read low 0.945 | S. cerevisiae deletion strains, locus YLL026W, active compounds read low 0.953 | S. cerevisiae deletion strains, locus YLL041C, strain sdh2, active compounds read low 0.965 | S. cerevisiae deletion strains, locus YLR027C, strain aat2, active compounds read low 0.954 | S. cerevisiae deletion strains, locus YLR039C, strain RIC1, active compounds read low 0.83 | S. cerevisiae deletion strains, locus YLR058C, strain SHM2, active compounds read low 0.987 | S. cerevisiae deletion strains, locus YLR102C, strain apc9, active compounds read low 0.969 | S. cerevisiae deletion strains, locus YLR221C, strain rsa3, active compounds read low 0.925 | S. cerevisiae deletion strains, locus YLR258W, strain gsy2, active compounds read low 0.956 | S. cerevisiae deletion strains, locus YLR262C, strain YPT6, active compounds read low 0.839 | S. cerevisiae deletion strains, locus YLR268W, strain sec22, active compounds read low 0.941 | S. cerevisiae deletion strains, locus YLR330W, strain CHS5, active compounds read low 0.982 | S. cerevisiae deletion strains, locus YLR342W, strain FKS1 (second series), active compounds read low 0.906 | S. cerevisiae deletion strains, locus YLR342W, strain FKS1, active compounds read low 0.944 | S. cerevisiae deletion strains, locus YLR357W, strain rsc2, active compounds read low 1.05 | S. cerevisiae deletion strains, locus YLR370C, strain arc18, active compounds read low 0.969 | S. cerevisiae deletion strains, locus YLR371W, strain rom2, active compounds read low 0.966 | S. cerevisiae deletion strains, locus YLR384C, strain iki3, active compounds read low 0.974 | S. cerevisiae deletion strains, locus YLR418C, strain cdc73, active compounds read low 0.885 | S. cerevisiae deletion strains, locus YML016C, strain PPZ1, active compounds read low 0.991 | S. cerevisiae deletion strains, locus YML032C, strain rad52, active compounds read low 0.948 | S. cerevisiae deletion strains, locus YML120C, strain ndi1, active compounds read low 0.939 | S. cerevisiae deletion strains, locus YML124C, strain tub3, active compounds read low 0.969 | S. cerevisiae deletion strains, locus YMR058W, strain fet3, active compounds read low 0.952 | S. cerevisiae deletion strains, locus YMR078C, strain ctf18, active compounds read low 0.957 | S. cerevisiae deletion strains, locus YMR125W, strain sto1, active compounds read low 0.966 | S. cerevisiae deletion strains, locus YMR129W, active compounds read low 0.967 | S. cerevisiae deletion strains, locus YMR205C, strain PFK2, active compounds read low 0.899 | S. cerevisiae deletion strains, locus YMR223W, strain ubp8, active compounds read low 0.925 | S. cerevisiae deletion strains, locus YMR231W, strain pep5, active compounds read low 0.984 | S. cerevisiae deletion strains, locus YMR263W, strain SAP30, active compounds read low 0.981 | S. cerevisiae deletion strains, locus YMR307W, strain GAS1, active compounds read low 1.06 | S. cerevisiae deletion strains, locus YNL067W, strain RPL9B, active compounds read low 0.954 | S. cerevisiae deletion strains, locus YNL128W, strain TEP1, active compounds read low 0.989 | S. cerevisiae deletion strains, locus YNL183C, strain NPR1, active compounds read low 0.868 | S. cerevisiae deletion strains, locus YNL209W, strain ssb2, active compounds read low 0.968 | S. cerevisiae deletion strains, locus YNL233W, strain BNI4, active compounds read low 0.931 | S. cerevisiae deletion strains, locus YNL248C, strain rpa49, active compounds read low 0.905 | S. cerevisiae deletion strains, locus YNL250W, strain rad50, active compounds read low 0.987 | S. cerevisiae deletion strains, locus YNL271C, strain bni1, active compounds read low 0.95 | S. cerevisiae deletion strains, locus YNL298W, strain CLA4, active compounds read low 0.954 | S. cerevisiae deletion strains, locus YNL322C, strain KRE1 (second series), active compounds read low 0.973 | S. cerevisiae deletion strains, locus YNL322C, strain KRE1, active compounds read low 0.989 | S. cerevisiae deletion strains, locus YNR049C, strain mso1, active compounds read low 0.954 | S. cerevisiae deletion strains, locus YNR052C, strain pop2, active compounds read low 1 | S. cerevisiae deletion strains, locus YOL006C, strain TOP1, active compounds read low 0.725 | S. cerevisiae deletion strains, locus YOL012C, strain htz1 1.34 | S. cerevisiae deletion strains, locus YOL147C, strain pex11, active compounds read low 0.974 | S. cerevisiae deletion strains, locus YOR001W, strain rrp6, active compounds read low 0.916 | S. cerevisiae deletion strains, locus YOR061W, strain CKA2, active compounds read low 0.988 | S. cerevisiae deletion strains, locus YOR069W, strain VPS5, active compounds read low 0.991 | S. cerevisiae deletion strains, locus YOR070C, strain gyp1, active compounds read low 0.965 | S. cerevisiae deletion strains, locus YOR080W, strain dia2, active compounds read low 0.985 | S. cerevisiae deletion strains, locus YOR083W, strain WHI5, active compounds read low 0.97 | S. cerevisiae deletion strains, locus YOR136W, strain idh2, active compounds read low 0.987 | S. cerevisiae deletion strains, locus YOR144C, strain elg1, active compounds read low 0.974 | S. cerevisiae deletion strains, locus YOR265W, strain rbl2, active compounds read low 0.957 | S. cerevisiae deletion strains, locus YOR270C, strain vph1, active compounds read low 0.927 | S. cerevisiae deletion strains, locus YOR290C, strain snf2, active compounds read low 0.941 | S. cerevisiae deletion strains, locus YOR316C, strain cot1, active compounds read low 0.974 | S. cerevisiae deletion strains, locus YPL051W, strain arl3, active compounds read low 0.96 | S. cerevisiae deletion strains, locus YPL078C, strain atp4, active compounds read low 0.933 | S. cerevisiae deletion strains, locus YPL106C, strain sse1, active compounds read low 1 | S. cerevisiae deletion strains, locus YPL240C, strain hsp82, active compounds read low 0.958 | S. cerevisiae deletion strains, locus YPL241C, strain CIN2, active compounds read low 0.99 | S. cerevisiae deletion strains, locus YPL256C, strain CLN2, active compounds read low 0.832 | S. cerevisiae deletion strains, locus YPR119W, strain clb2, active compounds read low 0.975 | S. cerevisiae deletion strains, locus YPR141C, strain kar3, active compounds read low 0.949 | S. cerevisiae deletion strains, locus YPR163C, strain tif3, active compounds read low 0.975 | S. cerevisiae deletion strains, locus YPR167C, strain met16, active compounds read low 0.96 | S. cerevisiae deletion strains, strain wtn01, active compounds read low 0.928 | S. cerevisiae strains, strain wild type, active compounds read low 0.984
